Measured values taken from ChEMBL document CHEMBL3988442, “University of Dundee, Small-Polar-MMV Screening Library” (2021).
For some assays here: Potency and affinity values are given separately.

Tests used:
Parameters in all cases: scale not given: direction of the effect not stated beside the values
[1] = biological target: Protein translocase subunit SecA (Escherichia coli (strain K12)) (UniProt P10408); test: Assay to Identify E. coli SecA ATPase Inhibitors; type: functional; details: 30 µM
[2] = biological target: T1, Ubiquitin-activating enzyme e1, putative (Leishmania donovani (strain BPK282A1)) (UniProt E9BSI1); test: Leishmania donovani Ubiquitin Activating Enzyme (LdE1); type: functional; details: 30 µM
T1 sequence (whole entry): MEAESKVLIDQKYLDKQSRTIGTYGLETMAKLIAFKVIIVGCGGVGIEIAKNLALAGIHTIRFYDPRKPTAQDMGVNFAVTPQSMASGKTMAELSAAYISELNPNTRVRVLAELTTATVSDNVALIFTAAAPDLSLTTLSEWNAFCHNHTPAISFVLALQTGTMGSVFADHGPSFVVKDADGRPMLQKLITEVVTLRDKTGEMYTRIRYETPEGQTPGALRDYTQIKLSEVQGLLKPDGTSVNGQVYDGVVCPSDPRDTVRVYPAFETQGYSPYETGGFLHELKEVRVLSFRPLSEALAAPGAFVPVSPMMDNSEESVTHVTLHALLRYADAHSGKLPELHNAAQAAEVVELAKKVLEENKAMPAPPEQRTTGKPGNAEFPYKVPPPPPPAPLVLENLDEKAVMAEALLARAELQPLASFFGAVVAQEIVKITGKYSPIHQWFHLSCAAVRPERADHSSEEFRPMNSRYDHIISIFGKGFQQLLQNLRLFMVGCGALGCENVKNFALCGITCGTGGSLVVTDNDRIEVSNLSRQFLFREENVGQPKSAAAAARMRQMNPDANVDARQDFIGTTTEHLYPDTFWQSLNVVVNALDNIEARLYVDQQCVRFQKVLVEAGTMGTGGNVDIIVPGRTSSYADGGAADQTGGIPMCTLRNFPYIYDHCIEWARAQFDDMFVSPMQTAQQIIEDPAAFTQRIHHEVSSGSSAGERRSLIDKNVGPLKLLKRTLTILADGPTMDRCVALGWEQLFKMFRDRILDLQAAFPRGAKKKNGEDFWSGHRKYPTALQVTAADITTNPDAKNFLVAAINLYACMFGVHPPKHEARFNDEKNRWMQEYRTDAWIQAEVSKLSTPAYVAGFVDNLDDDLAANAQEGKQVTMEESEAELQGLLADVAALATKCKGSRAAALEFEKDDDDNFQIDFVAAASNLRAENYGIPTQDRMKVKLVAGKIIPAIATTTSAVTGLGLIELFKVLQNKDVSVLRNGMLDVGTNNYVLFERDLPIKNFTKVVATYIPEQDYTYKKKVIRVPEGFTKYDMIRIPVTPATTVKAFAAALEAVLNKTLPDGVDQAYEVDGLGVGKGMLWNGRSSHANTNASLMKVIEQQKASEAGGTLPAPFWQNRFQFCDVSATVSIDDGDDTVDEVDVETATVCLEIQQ

[3] = biological target: AMP-activated protein kinase, AMPK (Homo sapiens) (UniProt P54646+O43741+P54619+Q9UGJ0+Q9Y478+Q13131+Q9UGI9); test: AMP-dependent Kinase enzyme assay. An in vitro enzyme assay that detects ADP turnover that is directly proportional to AMPK activity. This uses naive AMPK that is activated during the assay with MK-8722; type: functional; details: 30 µM
[4] = biological target: Sialic acid-binding Ig-like lectin 9 (Homo sapiens) (UniProt Q9Y336); test: Hs-Siglec9 ALPHAscreen SOP 20170721; details: 10 µM
Trypanosoma cruzi = test: Trypanosoma cruzi phosphomannomutase and mannose-1-phosphate guanylyltransferase assay; type: functional; details: 10 µM
[5] = biological target: T2, Arginase-2, mitochondrial (Homo sapiens) (UniProt P78540); test: in vitro enzyme assay to detect the production of urea directly proportional to the activity of Arginase II; type: functional; details: 33.3 µM; also: in the data most compounds retested in dose-response had high values
T2 sequence (whole entry): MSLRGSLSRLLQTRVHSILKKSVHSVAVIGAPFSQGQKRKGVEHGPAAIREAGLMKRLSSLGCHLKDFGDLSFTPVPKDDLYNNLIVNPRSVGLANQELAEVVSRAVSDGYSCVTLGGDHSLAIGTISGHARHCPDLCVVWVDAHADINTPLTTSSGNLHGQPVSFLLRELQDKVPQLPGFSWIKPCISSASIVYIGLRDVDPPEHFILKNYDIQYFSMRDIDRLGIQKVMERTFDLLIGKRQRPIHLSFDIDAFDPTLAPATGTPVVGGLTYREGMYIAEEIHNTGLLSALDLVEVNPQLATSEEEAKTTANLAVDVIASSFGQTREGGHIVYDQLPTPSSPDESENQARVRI

[6] = biological target: T3, Proteasome subunit beta (Trypanosoma cruzi) (UniProt O96673); test: Trypanosoma cruzi proteasome chymotrypsin-like activity (TcProtChymo) assay.; also: in the data most compounds retested in dose-response had high values; type: functional; details: 9.37 µM
T3 sequence (whole entry): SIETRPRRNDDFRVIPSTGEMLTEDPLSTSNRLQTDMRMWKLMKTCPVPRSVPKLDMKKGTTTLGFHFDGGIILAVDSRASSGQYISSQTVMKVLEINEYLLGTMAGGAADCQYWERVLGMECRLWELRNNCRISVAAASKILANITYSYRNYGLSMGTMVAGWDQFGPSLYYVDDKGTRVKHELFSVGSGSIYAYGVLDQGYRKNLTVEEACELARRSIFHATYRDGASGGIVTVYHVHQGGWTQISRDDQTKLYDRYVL

Homo sapiens = species: Homo sapiens; test: To identify inhibition of the IFN signalling (Jak-Stat) pathway via expression of an eGFP reporter gene under the control of an IFN-stimulated response element (ISRE) containing MxA promoter.; type: functional; details: 30 µM
[7] = biological target: T4, Tyrosyl-tRNA synthetase, putative (Trypanosoma cruzi (strain CL Brener)) (UniProt Q4DSP6); test: Trypanosoma cruzi tyrosyl tRNA synthetase (TcYRS) _High Tyrosine SOP; type: functional; details: 30 µM; also: in the data most compounds retested in dose-response had high values
T4 sequence (whole entry): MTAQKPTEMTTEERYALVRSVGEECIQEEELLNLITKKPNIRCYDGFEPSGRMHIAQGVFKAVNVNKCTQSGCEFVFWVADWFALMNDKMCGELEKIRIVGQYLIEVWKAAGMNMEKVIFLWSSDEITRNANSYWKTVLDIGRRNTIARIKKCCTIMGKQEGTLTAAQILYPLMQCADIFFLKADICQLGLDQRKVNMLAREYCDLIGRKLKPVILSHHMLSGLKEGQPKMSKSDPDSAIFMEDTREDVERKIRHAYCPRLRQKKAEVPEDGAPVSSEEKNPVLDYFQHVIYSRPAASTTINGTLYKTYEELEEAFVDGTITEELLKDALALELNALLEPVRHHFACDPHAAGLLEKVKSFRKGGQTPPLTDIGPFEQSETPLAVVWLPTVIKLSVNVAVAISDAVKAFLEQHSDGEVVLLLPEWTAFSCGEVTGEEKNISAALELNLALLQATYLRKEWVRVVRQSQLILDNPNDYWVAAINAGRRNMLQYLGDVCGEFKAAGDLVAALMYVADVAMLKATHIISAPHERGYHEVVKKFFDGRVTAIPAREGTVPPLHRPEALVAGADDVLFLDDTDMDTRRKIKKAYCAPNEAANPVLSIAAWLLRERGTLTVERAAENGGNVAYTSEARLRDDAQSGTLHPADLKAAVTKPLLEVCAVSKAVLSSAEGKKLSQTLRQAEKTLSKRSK

[8] = biological target: T4, Tyrosyl-tRNA synthetase, putative (Trypanosoma cruzi (strain CL Brener)); test: Trypanosoma cruzi tyrosyl tRNA synthetase (TcYRS) SOP; type: functional; details: 30 µM
[9] = biological target: Chromo domain-containing protein 1 (Saccharomyces cerevisiae (strain ATCC 204508 / S288c) (Baker's yeast)) (UniProt P32657); test: ScCHD-1 Enzyme Inhibition Assay; type: functional; details: 30 µM; also: in the data most compounds retested in dose-response had high values
Chromo domain-containing protein 1 (Saccharomyces cerevisiae (strain ATCC 204508 / S288c) (Baker's yeast)), sequence (P32657 whole entry, the tested form may be a part): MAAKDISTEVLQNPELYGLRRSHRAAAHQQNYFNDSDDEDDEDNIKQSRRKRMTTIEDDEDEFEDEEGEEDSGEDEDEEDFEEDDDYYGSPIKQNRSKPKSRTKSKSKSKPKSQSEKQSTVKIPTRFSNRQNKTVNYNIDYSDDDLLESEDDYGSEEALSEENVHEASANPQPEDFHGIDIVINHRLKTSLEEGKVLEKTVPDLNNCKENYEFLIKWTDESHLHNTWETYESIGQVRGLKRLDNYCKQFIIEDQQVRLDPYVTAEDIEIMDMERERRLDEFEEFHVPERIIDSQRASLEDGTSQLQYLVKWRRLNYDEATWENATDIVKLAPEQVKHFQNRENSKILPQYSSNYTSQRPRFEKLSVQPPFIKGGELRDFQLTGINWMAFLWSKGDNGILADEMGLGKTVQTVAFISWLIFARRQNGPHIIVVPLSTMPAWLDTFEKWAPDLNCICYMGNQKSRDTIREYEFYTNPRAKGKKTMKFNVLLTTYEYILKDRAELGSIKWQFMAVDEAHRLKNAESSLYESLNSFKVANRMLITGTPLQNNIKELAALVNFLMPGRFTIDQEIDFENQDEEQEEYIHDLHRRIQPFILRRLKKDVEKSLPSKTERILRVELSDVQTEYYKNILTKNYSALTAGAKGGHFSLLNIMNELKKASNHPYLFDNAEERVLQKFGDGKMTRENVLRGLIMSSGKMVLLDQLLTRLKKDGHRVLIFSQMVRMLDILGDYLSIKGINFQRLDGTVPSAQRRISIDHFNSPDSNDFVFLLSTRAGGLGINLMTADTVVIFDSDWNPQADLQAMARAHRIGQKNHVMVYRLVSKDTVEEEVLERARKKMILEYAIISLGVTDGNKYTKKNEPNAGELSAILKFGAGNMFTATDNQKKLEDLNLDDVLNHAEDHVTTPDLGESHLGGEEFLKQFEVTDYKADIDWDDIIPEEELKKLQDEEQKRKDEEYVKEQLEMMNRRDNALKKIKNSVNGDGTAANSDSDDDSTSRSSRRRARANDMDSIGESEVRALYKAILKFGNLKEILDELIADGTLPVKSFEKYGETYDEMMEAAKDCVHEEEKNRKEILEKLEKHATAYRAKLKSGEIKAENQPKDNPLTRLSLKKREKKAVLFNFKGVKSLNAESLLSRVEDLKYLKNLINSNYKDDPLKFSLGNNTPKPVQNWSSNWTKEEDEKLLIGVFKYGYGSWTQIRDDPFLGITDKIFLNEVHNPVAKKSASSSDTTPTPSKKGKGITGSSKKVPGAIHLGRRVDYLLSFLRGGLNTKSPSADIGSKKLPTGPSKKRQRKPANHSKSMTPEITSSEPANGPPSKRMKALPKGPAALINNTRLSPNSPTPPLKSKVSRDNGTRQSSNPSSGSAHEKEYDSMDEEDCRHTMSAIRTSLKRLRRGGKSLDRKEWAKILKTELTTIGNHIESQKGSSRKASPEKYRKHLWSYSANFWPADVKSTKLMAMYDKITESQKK

Sialic acid-binding Ig-like lectin 9 (Homo sapiens), sequence (Q9Y336 whole entry): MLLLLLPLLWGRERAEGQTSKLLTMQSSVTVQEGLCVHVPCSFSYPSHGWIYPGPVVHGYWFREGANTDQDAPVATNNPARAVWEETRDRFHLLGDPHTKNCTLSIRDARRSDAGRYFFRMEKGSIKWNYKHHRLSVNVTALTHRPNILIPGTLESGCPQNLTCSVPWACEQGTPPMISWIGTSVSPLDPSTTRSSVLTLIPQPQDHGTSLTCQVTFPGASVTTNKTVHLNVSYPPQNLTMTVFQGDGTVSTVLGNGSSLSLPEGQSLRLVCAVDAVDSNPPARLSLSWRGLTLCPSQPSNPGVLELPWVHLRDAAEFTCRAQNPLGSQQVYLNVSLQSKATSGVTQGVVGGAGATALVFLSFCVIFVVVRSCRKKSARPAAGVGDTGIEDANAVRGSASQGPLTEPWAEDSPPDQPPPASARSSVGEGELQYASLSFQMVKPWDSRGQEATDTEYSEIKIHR
Protein translocase subunit SecA (Escherichia coli (strain K12)), sequence (P10408 whole entry): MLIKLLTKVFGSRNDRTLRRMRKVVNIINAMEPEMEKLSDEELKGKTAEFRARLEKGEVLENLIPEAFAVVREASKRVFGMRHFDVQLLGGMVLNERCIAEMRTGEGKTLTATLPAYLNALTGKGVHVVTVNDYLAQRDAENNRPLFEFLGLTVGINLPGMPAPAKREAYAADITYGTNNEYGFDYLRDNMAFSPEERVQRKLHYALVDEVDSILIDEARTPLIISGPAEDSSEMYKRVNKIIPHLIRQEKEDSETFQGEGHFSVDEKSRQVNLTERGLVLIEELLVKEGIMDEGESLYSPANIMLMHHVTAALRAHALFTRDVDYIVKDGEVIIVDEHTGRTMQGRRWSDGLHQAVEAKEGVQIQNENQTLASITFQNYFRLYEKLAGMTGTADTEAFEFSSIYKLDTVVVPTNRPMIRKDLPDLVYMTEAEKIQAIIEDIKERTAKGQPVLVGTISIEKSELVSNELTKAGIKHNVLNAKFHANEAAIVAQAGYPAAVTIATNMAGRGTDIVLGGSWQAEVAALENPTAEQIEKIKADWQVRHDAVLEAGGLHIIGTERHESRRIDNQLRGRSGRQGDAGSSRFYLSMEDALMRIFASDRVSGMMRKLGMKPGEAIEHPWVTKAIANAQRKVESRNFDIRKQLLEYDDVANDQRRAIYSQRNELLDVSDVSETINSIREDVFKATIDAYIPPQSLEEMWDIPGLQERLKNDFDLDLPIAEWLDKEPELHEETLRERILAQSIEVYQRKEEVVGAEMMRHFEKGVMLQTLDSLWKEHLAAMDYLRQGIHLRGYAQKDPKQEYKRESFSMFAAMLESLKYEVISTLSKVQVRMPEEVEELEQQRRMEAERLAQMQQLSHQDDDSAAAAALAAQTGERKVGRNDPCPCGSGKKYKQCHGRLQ

SMILES	Percent Effect [1] [%]	Percent Effect [2] [%]	Percent Effect [3] [%]	Percent Effect [4] [%]	Percent Effect (Trypanosoma cruzi) [%]	Percent Effect [5] [%]	Percent Effect [6] [%]	Percent Effect (Homo sapiens) [%]	Percent Effect [7] [%]	Percent Effect [8] [%]	Percent Effect [9] [%]
COc1c(CNCc2cccc(CS(C)(=O)=O)c2)c(C)nn1C	-1.32	13.5	-7.47	-4.4	-6.13	1.2	4.68	4.32	-0.493	11.1	-6.98
O=C(CN1CCCC1Cn1cncn1)NCCc1c(F)cccc1F (stereo unspecified)	-9.37	18.4	-9.7	10.3	11.9	0.719	7.36	-5.35	5.42	18.5	-10.6
CS(=O)(=O)N1CCC(C(=O)NCCNc2ncccn2)CC1	-3.08	10.8	2.54	-1.9	8.45	-7.21	14.2	14.8	6.93	15.8	-3.22
CO[C@H]1CCN(Cc2cnn(C)c2)[C@@H]2CN(Cc3cccnc3)C[C@H]12	-0.848	12	6.27	-3.02	-3.93	-8.63	9.06	-3.47	2.12	5.13	-7.83
COc1ccccc1C(=O)N1Cc2cc(C)ccc2OCC1CN(C)C (stereo unspecified)	-0.165	6.76	11.3	-7.4	-7.91	-1.62	14.5	14.6	2.15	3.9	-11.2
CC(C)(C)n1cc(C(=O)N2CCN(Cc3ccccc3F)CC2)cn1	-2.41	13.2	-1.01	8.67	4.89	0.383	22.4	10.5	6.37	21.9	-11.6
COCC1c2c(cnn2CC2CC2)CCN1Cc1cccs1 (stereo unspecified)	-0.701	-5.33	6.98	7.58	-2.51	-9.5	10.1	-16.5	3.12	-2.5	-3.74
CC(C)Oc1ncc(C(=O)N2CCC(NC(=O)C3CC3)CC2)cc1Cl	-5.61	-2.74	-0.0193	-3.72	-5.56	-0.798	12.8	5.13	0	6.17	-0.607
CN(C)c1cc(CNC(=O)c2ccc(=O)[nH]n2)ccn1	-2.65	18.2	-1.88	-14.6	3.82	-2.32	17.9	4.06	9.52	30.6	-19.7
CN(C)C(=O)CC1CC2(CCN(C(=O)N(C)C)CC2)Oc2ccccc21 (stereo unspecified)	-2.94	8.11	-0.534	-1.19	-4.79	2.73	9.53	4.7	1.07	6.17	-4.24
CN(Cc1cn2c(n1)CN(C(=O)CC1CC1)CC2)Cc1ccco1	-3.7	2.67	8.42	1.6	-0.197	8.16	-3.44	20.3	5.32	14.1	-0.584
CCc1nc2n(n1)CC(NCc1ccnc(-c3ccccc3)n1)CC2 (stereo unspecified)	-0.451	0	-2.11	2.45	6.26	3.6	-4.32	-20.9	3.45	6.17	0.195
Cn1cc(CN2CCn3c(CNC(=O)c4cccn4C)cnc3C2)cn1	1.54	10.7	-1.53	26.8	-0.193	-52.1	14	0.903	7.29	22.5	-7.88
COCCCNC(=O)CN1CCCC1c1c(C)nn(C)c1Cl (stereo unspecified)	-8	8.86	-7.07	-3.46	2.15	2.37	7.38	-0.237	1.04	-7.59	-25.1
O=C(Nc1ccc(CCN2CCC(O)CC2)cc1)C1CCOCC1	-1.94	2.7	-6.78	11.5	4.18	-1.66	1.98	3.22	5.94	11	-3.93
Cc1nc(COC[C@]23COC[C@H]2CN(Cc2ccoc2)C3)cs1	-4.99	0	-4.16	13.2	6.94	0.248	-2.49	-33.4	3.23	11.1	-1.94
